In PubChem BioAssay (NCATS):
Results filed as inconclusive are left out. Calls of active or inactive are those of the source. Unless noted, the call rests on the fitted dose curve; in most records, active means well fitted curve in the direction sought with a large enough effect; inconclusive means small, poorly fitted or top-dose-only effect, or another doubt; inactive means no such curve, though single readings can be large; an effect the other way counts as inactive or inconclusive.

Experiment: Primary qHTS to identify inhibitors of SARS-CoV-2 cell entry (AID 1645846; calls by dose curve; further: nearly all actives have a fitted effect of over 45% in size)
Conditions: SARS-CoV-2 pseudovirus cell entry assay, luminescence; activity change, negative = inhibition: at 57.1 µM (top of the series) unless noted; series mostly up to 57.1 µM
How it was run: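 Inhibition of spike-mediated entry was scored in human ACE2-transfected Expi293F cells. Particles were MLV-pseudotyped with Wuhan-Hu-1 S carrying a 19-aa C-terminal deletion; signal was luciferase after two days, scaled between spike PP and fusion-protein-free PP.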

SMILES | activity change, negative = inhibition | outcome
COP(=O)(OC)C(O)C(Cl)(Cl)Cl (centres undefined) | -13.6% | 
CC1COC2(c3ccccc3Cl)c3cc(Cl)ccc3NC(=O)CN12 (centres undefined) |  | inactive
C=CCN1CC[C@]23CCCC[C@H]2[C@H]1Cc1ccc(O)cc13 | -14.7% | 
CC[C@H]1C[C@H]2[C@@H]3CCC4=CC(=O)CC[C@@H]4[C@H]3CC[C@]2(C)[C@H]1O |  | inactive
CCC(=O)O[C@H]1CC[C@H]2[C@@H]3CCC4=CC(=O)CC[C@]4(C)[C@H]3CC[C@]12C |  | inactive
CC(C)[N+](C)(CCC(C(N)=O)(c1ccccc1)c1ccccc1)C(C)C | -0.507% | 
C[C@@H]1CC[C@H]2[C@@H](C)C(=O)O[C@@H]3O[C@@]4(C)CC[C@@H]1[C@]32OO4 | -32% | 
CC(Cc1ccccc1)NCc1ccccc1Cl (centres undefined) | -7.69% | 

Experiment: Primary qHTS for inhibitors of nuclear receptor binding SET domain protein 2 (NSD2) in an isogenic RCH-ACV NSD2 p.E1099K mutant (9B) (AID 1645876); further: nearly all actives have a fitted effect of over 70% in size; further: potency means the concentration at half of the fitted maximal effect; on activity change, negative = viability loss: on the % scale 0 is the no-effect control and ±100 the full control effect
Conditions: RCH-ACV NSD2 E1099K (9B) viability, CellTiter-Glo, 72 h; series mostly up to 44.9 µM; activity change, negative = viability loss: at the top concentration

SMILES | activity change, negative = viability loss | outcome | Potency
CC(=O)OC1(c2ccccc2)CCN(CCc2ccccc2)CC1 | -3.94% [at 91.9 µM] (inactive) |  | 
COP(=O)(OC)C(O)C(Cl)(Cl)Cl (centres undefined) |  | inactive | 
Oc1c(Br)cc(Br)cc1Br | -3.16% (inactive) |  | 
C#C[C@]1(O)CC[C@H]2[C@@H]3CCC4=CC(=O)CCC4=C3C=C[C@@]21CC |  | inactive | 
C=CCN1CC[C@]23CCCC[C@H]2[C@H]1Cc1ccc(O)cc13 | -4.82% (inactive) |  | 
O=c1[nH]c2cc(Cl)ccc2n1C1CCNCC1 | 4.65% (inactive) |  | 
CN1C(=O)CN=C(c2ccccc2)c2cc(Cl)ccc21 |  | inactive | 
COc1cc(CC(C)N)c(OC)cc1Br (centres undefined) |  |  | 10.1 µM (active)
c1ccc2nc(N3CCNCC3)ccc2c1 | -3.62% (inactive) |  | 
CCS(=O)(=O)C(C)(C)S(=O)(=O)CC | -9.17% (inactive) |  | 
O=C(O)CCCCCCNC1c2ccccc2CCc2ccccc21 | 8.56% (inactive) |  | 
C[N+](C)(C)CCOC(=O)C(O)(c1ccccc1)c1ccccc1 | 0.417% (inactive) |  | 
CCC(=O)O[C@H]1CC[C@H]2[C@@H]3CCC4=CC(=O)CC[C@]4(C)[C@H]3CC[C@]12C |  |  | 23.7 µM (active)
COc1cc(CC#N)cc(OC)c1OC | -4.86% (inactive) |  | 
CC(C)[N+](C)(CCC(C(N)=O)(c1ccccc1)c1ccccc1)C(C)C |  | inactive | 
O=C(CBr)Nc1ccc(Cl)cc1C(=O)c1ccccc1F | -10.3% (inactive) |  | 
CCOC(=O)C(c1c(O)c2ccccc2oc1=O)c1c(O)c2ccccc2oc1=O |  | inactive | 
CCCOC(=O)Cc1ccc(OCC(=O)N(CC)CC)c(OC)c1 | 3.44% (inactive) |  | 
Nc1ccc(N)cc1 | -18.9% (inactive) |  | 
C1CN2CCC1CC2 | 8.84% (inactive) |  | 
CCC(OC(C)=O)C(CC(C)NC)(c1ccccc1)c1ccccc1 (centres undefined) |  |  | 24.6 µM (active)
CCOC(=O)NC(C)(C)Cc1ccc(Cl)cc1 | 6.03% (inactive) |  | 
C=CCOC(Cn1ccnc1)c1ccc(Cl)cc1Cl (centres undefined) |  |  | 23.7 µM (active)
Cc1ncc2n1-c1ccc(Cl)cc1C(c1ccccc1F)=NC2 |  |  | 23.7 µM (active)
CC(Cc1ccc2c(c1)OCO2)NO (centres undefined) | -18.4% [at 91.9 µM] (inactive) |  | 
O=C(CCl)c1ccc(Cl)cc1Cl | -16.8% (inactive) |  | 
C[C@]12Cc3nonc3C[C@@H]1CC[C@@H]1[C@@H]2CC[C@@]2(C)[C@H]1CC[C@]2(C)O |  |  | 21.1 µM (active)
CC(C)NCC(O)c1ccc(N)c(C#N)c1 (centres undefined) | 8.48% (inactive) |  | 
NCc1cccnc1 |  | inactive | 
CC[C@]1(O)CC[C@H]2[C@@H]3CCC4=CCCC[C@@H]4[C@H]3CC[C@@]21C |  |  | 9.44 µM (active)

Experiment: Primary qHTS for inhibitors of nuclear receptor binding SET domain protein 2 (NSD2) in an RCH-ACV wild type WT cells (2C) (AID 1645877); further: nearly all actives have a fitted effect of over 70% in size; further: potency means the concentration at half of the fitted maximal effect; on activity change, negative = cell killing: on the % scale 0 is the no-effect control and ±100 the full control effect
Conditions: RCH-ACV (leukaemia line) NSD2 WT (2C) viability, CellTiter-Glo, 72 h; series mostly up to 44.9 µM; activity change, negative = cell killing: at the top concentration

SMILES | activity change, negative = cell killing | Potency | outcome
CC(=O)OC1(c2ccccc2)CCN(CCc2ccccc2)CC1 | -1.84% [at 91.9 µM] (inactive) |  | 
CCc1cc(OC)c(C[C@H](C)N)cc1OC |  | 44.9 µM (active) | 
COP(=O)(OC)C(O)C(Cl)(Cl)Cl (centres undefined) |  |  | inactive
Oc1c(Br)cc(Br)cc1Br | -17.2% (inactive) |  | 
C#C[C@]1(O)CC[C@H]2[C@@H]3CCC4=CC(=O)CCC4=C3C=C[C@@]21CC | -2.68% (inactive) |  | 
C=CCN1CC[C@]23CCCC[C@H]2[C@H]1Cc1ccc(O)cc13 | -14.2% (inactive) |  | 
O=c1[nH]c2cc(Cl)ccc2n1C1CCNCC1 | 4.66% (inactive) |  | 
CN1C(=O)CN=C(c2ccccc2)c2cc(Cl)ccc21 | -4.23% (inactive) |  | 
COc1cc(CC(C)N)c(OC)cc1Br (centres undefined) |  | 8.96 µM (active) | 
c1ccc2nc(N3CCNCC3)ccc2c1 | -10.5% (inactive) |  | 
CCS(=O)(=O)C(C)(C)S(=O)(=O)CC | -18.7% (inactive) |  | 
O=C(O)CCCCCCNC1c2ccccc2CCc2ccccc21 |  |  | inactive
C[N+](C)(C)CCOC(=O)C(O)(c1ccccc1)c1ccccc1 | -10.1% (inactive) |  | 
C[C@H]1C(=O)O[C@@H]2CCN3CC=C(COC(=O)[C@](C)(O)[C@]1(C)O)[C@H]23 |  | 23.7 µM (active) | 
COc1cc(CC#N)cc(OC)c1OC |  |  | inactive
CC(C)[N+](C)(CCC(C(N)=O)(c1ccccc1)c1ccccc1)C(C)C |  |  | inactive

SMILES | activity change, negative = cell killing | Potency | outcome
O=C(CBr)Nc1ccc(Cl)cc1C(=O)c1ccccc1F | -0.629% (inactive) |  | 
CCOC(=O)C(c1c(O)c2ccccc2oc1=O)c1c(O)c2ccccc2oc1=O |  |  | inactive
C[C@@H]1CC[C@H]2[C@@H](C)C(=O)O[C@@H]3O[C@@]4(C)CC[C@@H]1[C@]32OO4 |  | 5.25 µM (active) | 
CCCOC(=O)Cc1ccc(OCC(=O)N(CC)CC)c(OC)c1 | -2.96% (inactive) |  | 
C=CC[C@]1(O)CC[C@H]2[C@@H]3CCC4=CC(=O)CCC4=C3C=C[C@@]21C |  | 23.7 µM (active) | 
C1CN2CCC1CC2 | 3.63% (inactive) |  | 
CCC(OC(C)=O)C(CC(C)NC)(c1ccccc1)c1ccccc1 (centres undefined) |  | 19.5 µM (active) | 
CCOC(=O)NC(C)(C)Cc1ccc(Cl)cc1 | 3.78% (inactive) |  | 
Cc1ncc2n1-c1ccc(Cl)cc1C(c1ccccc1F)=NC2 |  | 13.3 µM (active) | 
CC(Cc1ccc2c(c1)OCO2)NO (centres undefined) | -24.9% [at 91.9 µM] (inactive) |  | 
O=C(CCl)c1ccc(Cl)cc1Cl | -24.6% (inactive) |  | 
C[C@]12Cc3nonc3C[C@@H]1CC[C@@H]1[C@@H]2CC[C@@]2(C)[C@H]1CC[C@]2(C)O |  | 21.1 µM (active) | 
CC(C)NCC(O)c1ccc(N)c(C#N)c1 (centres undefined) | 6.09% (inactive) |  | 
NCc1cccnc1 | -0.475% (inactive) |  | 
CC[C@]1(O)CC[C@H]2[C@@H]3CCC4=CCCC[C@@H]4[C@H]3CC[C@@]21C |  | 7.5 µM (active) | 
